Bioassay records (PubChem)
TMEM16A act – TMEM16A chloride channel activators or potentiators, primary screen, cell-based, HTS | B-score at 10 µM | HEK293 TMEM16A/YFP-H148Q/I152L, iodide quench fluorescence; active compounds read low | 340,000 compounds, 0.3% hits;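 active = fluorescence-ratio B-score plate-corrected deviation score at least 3 library SD below zero, with starting fluorescence score within 5 deviations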;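 also: channel opened by trigger with iodide after compound preincubation; score built on the fluorescence ratio of max minus min over baseline; more negative score means more quench and so TMEM16A activation or potentiation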
CHT inh – inhibitors of human choline transporter CHT | High affinity choline transporter 1 (Homo sapiens), Q9GZV3 | CHT-expressing cells, membrane potential dye, choline response; active compounds read low | B-score at 10 µM | 310,000 compounds, 0.86% hits;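 active = B-score over 3 SD under the library average, and starting fluorescence ratio not unusually high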;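 also: choline stimulus applied at its EC90 after an EC20 pre-addition; B-score computed on integrated fluorescence ratio after choline addition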
Kir21 inh – inhibitors of mouse Kir2.1 inward-rectifier potassium channel | 310,000 compounds, 0.85% hits | HEK293-Kir2.1, FluxOR thallium flux fluorescence; active compounds read low | B-score at 10 µM;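 active = fluorescence ratio B-score at or below minus 3 SD of library scores, with starting-brightness B-score within 2 SD, cut at about -4.2 in these data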;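 also: channel flux triggered by added potassium and thallium sulfate stimulus; B-score of peak minus minimum fluorescence over baseline after thallium stimulus; more negative B-score means stronger Kir2.1 block with less thallium influx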
Target sequence (P35561 whole entry, looked up): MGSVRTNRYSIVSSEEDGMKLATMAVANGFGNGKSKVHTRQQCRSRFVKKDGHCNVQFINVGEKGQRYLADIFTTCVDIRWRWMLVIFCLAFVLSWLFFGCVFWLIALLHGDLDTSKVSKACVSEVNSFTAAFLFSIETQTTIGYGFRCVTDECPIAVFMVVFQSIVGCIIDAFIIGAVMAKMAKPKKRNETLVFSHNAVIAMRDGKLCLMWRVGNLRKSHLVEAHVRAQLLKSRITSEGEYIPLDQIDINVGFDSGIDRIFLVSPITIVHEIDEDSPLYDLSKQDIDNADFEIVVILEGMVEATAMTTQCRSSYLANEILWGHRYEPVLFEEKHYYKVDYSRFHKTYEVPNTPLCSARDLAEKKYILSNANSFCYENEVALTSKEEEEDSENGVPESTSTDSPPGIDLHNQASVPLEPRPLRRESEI
TMEM16A inh – TMEM16A chloride channel inhibitors, primary screen, cell-based, HTS. Anoctamin-1 (Mus musculus), Q8BHY3. HEK293 TMEM16A/YFP iodide influx fluorescence, ionomycin. normalized B-score (activity score, 25-100; higher = stronger inhibition) at 10 µM. 310,000 compounds, 1.2% hits. AID 588511, 2011;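 active = ratio plate-corrected score three or more library SD toward inhibition, starting fluorescence score within five deviations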;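 also: score derived from kinetic fluorescence span divided by baseline fluorescence per well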
CHT allo act – CHT positive allosteric modulators, primary screen, cell-based, membrane potential dye, choline EC20 | High affinity choline transporter 1 (Homo sapiens), Q9GZV3 | CHT-expressing cells; active compounds read high; LV-AA mutant CHT in HEK293 cells | B-score at 10 µM | 310,000 compounds, 0.49% hits | AID 488977, 2010;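 active = initial fluorescence not abnormally high and integrated response B-score, plate-corrected, over 3 SD above library mean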
Rce1 inhib – yeast Rce1p protease inhibitors, primary screen, biochemical, fluorescence, cell-free homogeneous; yeast membranes, quenched prenylated peptide cleavage fluorescence; calls only; CAAX prenyl protease 2 (Saccharomyces cerevisiae (strain ATCC 204508 / S288c)), Q03530; 290,000 compounds, 0.27% hits;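 active = fall in fluorescence gain of 50% or more versus controls, with final raw signal at or below 3038400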
Hits are given with their value; - = inactive; . = no result given; + = active, no number. The list is not random: actives were taken first. Their share in the collection is about 3.2%.

SMILES | TMEM16A act | CHT inh | Kir21 inh | TMEM16A inh | CHT allo act | Rce1 inhib
CC1(c2ccccc2)CC(c2ccccc2)=Nc2nonc2N1 (stereo not drawn) | - | - | -4.4 | - | - | -
CC(=O)OCC(=O)[C@H]1CC[C@H]2[C@@H]3CCC4=CC(=O)CC[C@]4(C)[C@H]3CC[C@]12C | -5.76 | - | - | - | - | -
O=C(O)COc1ccccc1/C=C1\SC(=S)N(/N=C/c2ccccc2O)C1=O | - | - | - | - | - | -
N#CC12C(=O)NC(=O)C1(C#N)C21CCCC1 (stereo not drawn) | - | . | . | . | . | .
Cc1ccc(S(=O)(=O)N2CCCOC2CNC(=O)C(=O)NC2CCCCC2)cc1 (stereo not drawn) | - | - | - | - | - | .
CCN(CC)S(=O)(=O)c1cccc(-c2nnc(SCC(=O)NC3CCCCCCC3)n2N)c1 | - | - | - | - | - | -
CCCN(CCC)S(=O)(=O)c1ccc(C(=O)Nc2nnc(-c3cccc(OC)c3)o2)cc1 | - | - | - | 25 | - | -
CCc1ccc(OCC(=O)Nc2ccc(-c3cc4ccccc4oc3=O)c(OC)c2)cc1 | - | - | - | - | - | -
CCn1c2ccccc2c2cc(/C=N/NC(=O)c3cc(O)cc(O)c3)ccc21 | - | - | - | - | - | +
O=c1oc2cc(O)ccc2c2c1CCCC2 | - | - | -6.49 | - | - | -
O=C(Nc1ccsc1C(=O)O)c1cccc(C(F)(F)F)c1 | - | - | - | - | - | -
CCC(OC(=O)c1ccco1)C(=O)NC1CCCC1 (stereo not drawn) | - | - | - | - | - | -
C#CCOCCOCCOCCNc1nc(N2CCN(C(=O)Cn3cc(CCO)nn3)CC2)nc(N2CCN(C(=O)Cn3cc(CCCCN)nn3)CC2)n1 | - | . | . | . | . | .
Oc1c(Cl)cc(Cl)cc1/C=N/Nc1ncc(Br)cn1 | - | - | - | - | - | -
FC(F)(F)c1ccc(CN2C[C@@H]3C(c4ccc(C(F)(F)F)cc4)C4(c5cccnc5)CC3(C4)[C@H]2c2ccccc2)cc1 (stereo partly drawn) | - | - | - | - | - | -
CC12CCC(C(NC(=S)NN)C1=O)C2(C)C (stereo not drawn) | - | . | . | . | . | .
CC(C)(C)c1ccc(OCCCNCc2ccccc2)cc1 | - | - | - | - | - | -
CCCOc1cccc(-c2cc(C(=O)N/N=C/c3ccccn3)c3ccccc3n2)c1 | - | - | - | - | - | -
CCN(CC)c1ccc(CNc2nc3ccccc3n2CCN2CCCCC2)cc1 | - | - | - | 100 | - | -
CC(=O)n1cc(-c2ccncc2)c2ccccc21 | - | - | - | - | 6.5 | -
COc1ccc(N(C)S(=O)(=O)c2cccc(C(=O)NC3CCCC3)c2)cc1 | - | - | - | - | - | -
COc1ccccc1CNC(=O)C1CCN(S(=O)(=O)c2ccc3c(c2)NC(=O)CO3)CC1 | - | - | - | - | - | -
Cc1cc(C)n2c(nc3ccccc32)c1C(=O)NCc1ccccc1 | - | - | - | - | - | +
CN(C)C(=O)COc1ccc2ccc(=O)oc2c1 | - | - | - | - | - | +
CCc1cc(/C(Cc2ccccn2)=N\O)c(O)cc1O | - | - | -5.6 | - | - | -
SMILES | TMEM16A act | CHT inh | Kir21 inh | TMEM16A inh | CHT allo act | Rce1 inhib
Cc1cc(Cl)ccc1OCC(=O)Nc1ccncc1 | - | - | - | 25 | - | -
O=C(NCCCNc1ccc(C(F)(F)F)cc1[N+](=O)[O-])c1ccc(Cl)cc1 | - | - | - | 100 | - | -
CSc1ccc2c(c1)C(N1CCN(C)CC1)Cc1ccccc1S2 (stereo not drawn) | - | - | -7.9 | - | - | -
O=S(=O)(c1ccc(OC(F)(F)F)cc1)N1CCC(O)(c2cccc(C(F)(F)F)c2)CC1 | - | - | - | 25 | - | -
Cc1cccc(Cn2c(C(C)(C)C)cc3cccnc32)c1 | - | - | -5.1 | - | - | -
CCONc1ncnc2nonc12 | - | - | - | - | - | .
CCOc1cc2[nH]c(=O)n(CCCC(=O)N(C)Cc3ccccc3)c(=O)c2cc1OCC | - | - | - | - | - | -
O=C(c1ccccc1)c1ccc(OCC(O)CNC2CCCc3ccccc32)cc1 (stereo not drawn) | - | - | -6.2 | - | - | -
O=C(Nc1cccc(S(=O)(=O)N2CCCCC2)c1)c1ccc(S(=O)(=O)C(F)F)cc1 | - | - | - | - | - | -
CCn1c(SCC(=O)NCCCN2CCCC2=O)nnc1-c1cccc(C)c1 | - | . | . | . | . | .
COCCSc1nnc(NC(=O)C2CCCCC2)s1 | - | - | - | - | - | -
COc1ccc(C(=O)OC(COc2ccccc2)Cn2ccnc2)cc1 (stereo not drawn) | - | - | -7 | - | - | -
O=C(Cc1ccc(F)cc1)Nc1ccccc1N1CCCC1 | - | - | -5.4 | - | - | -
CN1C(C)(C)CC(=NO)CC1(C)C | - | . | . | . | . | .
CC(=O)N/C(=C\c1ccccc1)C(=O)OCc1ccc(F)cc1 | - | - | - | - | - | -
COc1ccc(C)cc1NC(=O)COC(=O)CCC(=O)c1cccs1 | - | . | . | . | . | .
O=C(COC(=O)C1(c2ccccc2F)CCCC1)NCc1cccs1 | - | - | -6.8 | - | - | -
CN1CCN(c2nc3c(c(=O)n(C)c(=O)n3C)n2Cc2ccccc2)CC1 | - | - | - | - | - | -
COc1cc(C)c(C)cc1S(=O)(=O)n1c(C)nc2ccccc21 | - | - | -5.1 | - | - | .
O=C(NCC1CCCO1)c1cnn2c1NC(c1ccccc1)CC2C(F)(F)F (stereo not drawn) | - | - | - | - | - | -
COc1ccc(CNC(=O)c2cc(C)nc3ccccc23)cc1OC | -5.6 | - | - | - | - | -
Clc1ccccc1-c1nnc2n1CCCCC2 | - | - | - | - | - | -
Cc1oc(-c2ccc(Cl)cc2)nc1CS(=O)CC(=O)NCc1ccco1 (stereo not drawn) | - | - | - | - | - | +
CCN(CC)c1ccc(/C=C/c2ccc3ccc(OC)cc3[n+]2CC)cc1 | - | - | -15.9 | - | - | -
CCCCCCSc1ccc([C@H]2N[C@@](C)(C(=O)OC)[C@H]3C(=O)N(C)C(=O)[C@@H]23)cc1 | - | - | - | 100 | - | -
CC(C)OCCCn1c(=N)c(C(N)=S)cc2c(=O)n3ccccc3nc21 | - | - | - | - | 6.6 | -
Cc1sc2ncnc(SCc3ccco3)c2c1C | - | - | - | - | - | -
CC(c1ccccc1)N1C(=O)c2ccc(C(=O)Nc3ccc(Br)cc3C(=O)O)cc2C1=O (stereo not drawn) | - | - | - | 100 | - | -
